Assay outcomes as filed in PubChem.
SMN2 splice enh – SMN2 splice variant enhancement; HEK293 SMN2-luciferase splicing reporter, luminescence, 30-36 h; Potency, µM (titrated, usually from 46.1 µM), for inactives: at the top dose activity change, positive = activation, most hits filed as activators; 210,000 compounds, 2.8% hits; AID 1458; note: % of control where 0% means no effect; nearly all actives have a fitted effect of over 55% in size
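qHTS luciferase splicing reporter: luminescence rises when SMN2 exon 7 is included in transfected HEK293 cells. Compound exposure lasted 30-36 h at 37C, with 4.5 mM final sodium butyrate as control, followed by a ONE-Glo read.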
FLuc modulator – inhibits or activates purified firefly luciferase, miR-21 counter-screen; Potency, µM (titrated, usually from 57.5 µM), without a hit: top-dose activity change, negative = inhibition, actives largely listed as inhibitors; purified FLuc, Km substrates, luminescence inhibition; AID 588342; P08659; 360,000 compounds, 6.9% hits;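 note: plate controls were vehicle for no effect and reference inhibitor for full effect; nearly all actives have a fitted effect of over 55% in size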
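Biochemical qHTS of compounds, final roughly 60 µM downward over six points, against 10 nM purified firefly luciferase using Km concentrations of substrates (10 uM D-luciferin, 10 uM ATP) in Tris acetate pH 7.5 buffer; luminescence output.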
ELG1 genotox – induces genotoxicity in HEK293T cells with luciferase-tagged ELG1. Potency, µM (highest dose often 46 µM), for the others: at the top dose activity change, positive = activation, usual class: activators. AID 504466. HEK293T ELG1-luciferase reporter, luminescence, 16 h. 330,000 compounds, 1.3% hits; note: % of control where 0% means no effect; nearly all actives have a fitted effect of over 60% in size
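DMSO vehicle served as control against compound-treated ELG1-luciferase HEK293T cells; exposure lasted 16 hr at 37 °C and 5% CO2, followed by ONE-Glo luminescence detection after 30 min.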
Rab9 prom act – activates the Rab9 promoter. Huh7 Rab9 promoter-luciferase reporter, luminescence, 24 h. Potency, µM (doses to about 9.22 µM), inactives show top-dose activation, negative = inhibition, hits mostly activators. 320,000 compounds, 2.8% hits. AID 485297; note: % of control where 0% means no effect; nearly all actives have a fitted effect of over 60% in size
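Luciferase signal after 10 min detection reagent at ambient indicates Rab9 promoter upregulation; stably transfected Huh7 cells were treated 24 h with compound in DMSO at 37 °C, 5% CO2.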
ELG1 repair inh – blocks ELG1-dependent DNA repair in HEK293T cells; Potency, µM (titrated, usually from 46.1 µM), for the others: at the top dose activity change, negative = inhibition, hits mostly inhibitors; 330,000 compounds, 2.3% hits; HEK293T ELG1-luciferase reporter, luminescence, 16 h; DNA damage induced by 5-fluorouridine; AID 504467; note: % is set by controls: 0 for no effect and ±100 for the full control effect; nearly all actives have a fitted effect of over 55% in size
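Step one: seed 2,000 cells per well. Step two: pin-transfer compound or DMSO alongside 5-fluorouridine. Step three: incubate 16 hr, 37 °C, 5% CO2. Step four: add ONE-Glo, wait 30 min, read luminescence.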
NPC1 prom act – activators of NPC1 promoter. Huh7 NPC1 promoter luciferase reporter, 24 h. Potency, µM (top dose mostly 9.22 µM), for inactives: at the highest dose activation, usual class: activators. 320,000 compounds, 2.4% hits; note: % of control where 0% means no effect; nearly all actives have a fitted effect of over 60% in size
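Stable NPC1-promoter luciferase Huh7 line; cpd (DMSO) 24 h, 37 °C, 5% CO2; Amplite luciferase reagent 10 min RT; luminescence readout. qHTS format.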
ELG1 FLuc counter – luciferase inhibition in cell-free luciferin readout for ELG1 hits; Potency, µM (top dose mostly 46.1 µM), inactives show at the highest dose activity change, negative = inhibition, hits mostly inhibitors; shares compounds with ELG1 repair inh; cell-free firefly luciferase luminescence counter-screen, ViewLux; 350 compounds, 3% hits; AID 624247; note: % is set by controls: 0 for no effect and ±100 for the full control effect
ELG1 Luc conf – inhibits ELG1-dependent DNA repair in HEK293T cells, confirmed. shares compounds with ELG1 repair inh. AID 624248. 670 compounds, 68% hits. HEK293T ELG1-luciferase levels, luminescence; cells co-treated with 5-fluorouridine. Potency, µM (series often up to 46.1 µM), without a hit: at the top dose activity change, negative = inhibition, hits mostly inhibitors; note: % is set by controls: 0 for no effect and ±100 for the full control effect; nearly all actives have a fitted effect of over 55% in size
ELG1-Luc MMS – confirmation of human ELG1 repair inhibitors, MMS stimulated. 670 compounds, 53% hits. Potency, µM (top dose mostly 46.1 µM), for inactives: top-dose activity change, negative = inhibition, hits mostly inhibitors. AID 624249. shares compounds with ELG1 repair inh. HEK293T luciferase-tagged ELG1 level, MMS stimulated; note: % is set by controls: 0 for no effect and ±100 for the full control effect; nearly all actives have a fitted effect of over 60% in size
ELG1 5FU viab – confirmation of ELG1 repair inhibitors: viability with 5FU. shares compounds with ELG1 repair inh. 670 tested, under 10 active. cell viability with 5-FU, ELG1-dependent repair. Potency, µM (series often up to 46.1 µM), for inactives: at the top dose activity change, negative = viability loss, hits mostly cytotoxic;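 note: ELG1-luc HEK293T cells cotreated with 5-fluorouridine at 10 µM final; viability measured 16 h after compound addition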
ELG1 MMS viab – confirmation of ELG1 repair inhibitors: viability with MMS; shares compounds with ELG1 repair inh; Cell viability with MMS, ELG1-dependent DNA repair; Potency, µM (doses to about 46.1 µM), for inactives: at the top dose activity change, negative = viability loss, usual class: cytotoxic; 670 compounds, 33% hits;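 note: ELG1-luc HEK293T cells co-treated with 10 µM MMS; viability read 16 h after compound addition; % is set by controls: 0 for no effect and ±100 for the full control effect; nearly all actives have a fitted effect of over 60% in size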
ELG1 unstim viab – affects unstimulated cell viability, ELG1 hit counter-screen. shares compounds with ELG1 repair inh. cell viability counter-screen, unstimulated, luminescence. Potency, µM (titrated, usually from 45.9 µM), without a hit: at the top dose activity change, negative = loss of viability, actives largely listed as cytotoxic. 900 compounds, 8% hits. AID 624252;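 note: compound exposure lasted 16 hours before reading; % is set by controls: 0 for no effect and ±100 for the full control effect; nearly all actives have a fitted effect of over 55% in size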
FLuc biochem – firefly luciferase inhibition counter-screen; shares compounds with ELG1 repair inh; 350 compounds, 10% hits; Potency, µM (series often up to 57.5 µM), without a hit: at the top dose activity, negative = inhibition, usual class: inhibitors; purified firefly luciferase, luminescence counter-screen; note: % is set by controls: 0 for no effect and ±100 for the full control effect
* hit, by the source's call; ? = inconclusive; nt = not tested or not shown; [ ] = another dose, or the depositor's remark. Compounds with a hit are over-represented: about 9.2% of the library has one in this group of screens. Calls come from the whole dose curve; as a rule, active = well fitted curve in the direction sought with a large enough effect; inconclusive = small, poorly fitted or top-dose-only effect, or another doubt; inactive = no such curve, though single readings can be large; an effect the other way counts as inactive or inconclusive. Potency is the fitted concentration of half-maximal effect.

SMILES	SMN2 splice enh	FLuc modulator	ELG1 genotox	Rab9 prom act	ELG1 repair inh	NPC1 prom act	ELG1 FLuc counter	ELG1 Luc conf	ELG1-Luc MMS	ELG1 5FU viab	ELG1 MMS viab	ELG1 unstim viab	FLuc biochem
O=C(CSc1nnc(-c2ccc(O)cc2)o1)Nc1ccccc1	nt	?	8.2µM*	2.8µM*	?	2.5µM*	209%	nt	nt	nt	nt	?	?
Cc1ccccc1C1C(=O)c2ccccc2C1=O	nt	-1%	-5%	7%	25%	-5%	nt	nt	nt	nt	nt	nt	nt
COC(=O)C1=C(C)N(C)C(=O)NC1c1ccccc1 (configuration not stated)	20%	5%	2%	3%	-7%	-3%	nt	nt	nt	nt	nt	nt	nt
Cc1ccccc1OCC(=O)NNC(=S)NC(=O)c1ccccc1[N+](=O)[O-]	-15%	-13%	-4%	-1%	-5%	0%	nt	nt	nt	nt	nt	nt	nt
COC(=O)c1ccccc1NC(=O)C1CCN(c2ncnc3c2nc2n3CCCCC2)CC1	nt	6%	-8%	0%	?	-2%	-2%	11µM*	?	?	1%	-8%	-11%
COc1ccc(-c2ccnc3nc(N4CCOCC4)nn23)cc1	13%	-3%	-2%	0%	-23%	-3%	nt	nt	nt	nt	nt	nt	nt
CCOc1cccc(-c2nnc(SCC(=O)Nc3cc(C)ccc3OC)n2N)c1	-6%	-9%	-8%	0%	0.58µM*	7%	1%	?	-18%	9%	0%	-5%	-8%
O=C(NCc1ccccc1)c1cccc(COc2cccc(Cl)c2)c1	19%	-12%	1%	?	?	?	nt	nt	nt	nt	nt	nt	nt
COc1ccc2cc3c(N)nn(C(=O)c4ccc(Cl)c([N+](=O)[O-])c4)c3nc2c1	-6%	1%	-14%	0%	1.6µM*	20%	nt	3.5µM*	7.9µM*	5%	7%	7%	nt
Cc1cc(OCC(=O)Nc2ccccc2C(N)=O)c2c(C)cc(=O)oc2c1	nt	-1%	0%	-9%	3.7µM*	-7%	nt	13µM*	-14%	?	?	2%	nt
Cc1ccc(NC(=S)N(Cc2cccs2)Cc2cc3cccc(C)c3[nH]c2=O)cc1	-35%	0%	-7%	-4%	?	-3%	nt	4.4µM*	?	?	-4%	-12%	nt
COc1ccccc1N1CCN(CC(=O)Nc2ccccc2C(=O)NC(C)c2ccccc2)CC1 (configuration not stated)	nt	0%	-6%	-3%	2.9µM*	-1%	nt	7.9µM*	7%	?	-3%	?	nt
CCOC(=O)c1c(C)[nH]c(C(=O)NNC(=O)c2ccccc2F)c1C	nt	nt	?	nt	?	nt	nt	nt	nt	nt	nt	-9%	nt
Cc1cc2oc(C(=O)N(Cc3ccccc3F)C3CCS(=O)(=O)C3)c(C)c2cc1Cl (configuration not stated)	-24%	6%	nt	nt	nt	nt	nt	nt	nt	nt	nt	nt	nt
O=c1c2cnn(-c3ccccc3)c2ncn1CCc1ccccc1	17%	?	11%	16%	?	10%	nt	nt	nt	nt	nt	nt	nt
COc1cc(C)c2c(=O)cc(-c3ccccc3)oc2c1	11µM*	nt	nt	nt	nt	nt	nt	nt	nt	nt	nt	-6%	nt
CCOC(=O)c1ccc(NC(=O)c2ccc(NS(C)(=O)=O)cc2)cc1	-13%	?	-3%	-2%	-4%	-4%	nt	nt	nt	nt	nt	nt	nt
Cn1cccc1C(=O)OCC(=O)Nc1sccc1C#N	nt	nt	21µM*	nt	?	nt	nt	nt	nt	nt	nt	0%	nt
Cc1ccc(CCNC(=O)c2cn(C)c3ccc(S(=O)(=O)N(C)C4CCCCC4)cc3c2=O)cc1	-1%	-2%	nt	nt	nt	nt	nt	nt	nt	nt	nt	nt	nt
COc1ccc(N2CCN(C(=O)C3CCCN(c4ncnc5c4nc4n5CCCCC4)C3)CC2)cc1 (configuration not stated)	nt	1%	-12%	0%	3.7µM*	-7%	56%	10µM*	?	?	-7%	?	-4%
CCOc1ccc(N2CC(C(=O)NCc3nnnn3-c3ccc(C)c(C)c3)CC2=O)cc1 (configuration not stated)	nt	1%	-1%	-2%	-10%	-4%	nt	nt	nt	nt	nt	nt	nt
Cc1ccc(C(=O)N/N=C\C2CC=CCC2)cc1[N+](=O)[O-] (configuration not stated)	nt	-19%	3%	-8%	2%	1%	nt	nt	nt	nt	nt	nt	nt
O=C1Cc2ccccc2N1c1ccccc1	5%	2%	-7%	4%	4%	3%	nt	nt	nt	nt	nt	nt	nt
CCCn1nc(C(=O)NNC(=O)c2cccc(S(=O)(=O)NC(C)C)c2)c2ccccc2c1=O	nt	4%	-3%	0%	?	-1%	nt	nt	nt	nt	nt	nt	nt
Cn1c(=O)c2c(nc(CN3CCc4ccccc4C3)n2Cc2cccc(Cl)c2)n(C)c1=O	-12%	4%	-26%	-11%	?	0%	nt	nt	nt	nt	nt	nt	nt
